Records with an inconclusive call do not appear. Activity calls are given as the source filed them. Calls come from the whole dose curve; as a rule, active = well fitted inhibition curve with a large enough effect; inconclusive = small, poorly fitted or top-dose-only effect; inactive = no such curve, though single readings can be large or run the other way.
target: Retinaldehyde dehydrogenase 3 (Homo sapiens) (UniProt P47895); assay: qHTS for Inhibitors of the Aldehyde Dehydrogenase Family (ALDH1A3) Validation screen (AID 2061312); details: ALDH1A3 enzyme inhibition qHTS validation, fluorescence; series mostly up to 84.7 µM; activity change, negative = inhibition: at the top concentration; note: nearly all actives have a fitted effect of over 45% in size
% is set by controls: 0 for no effect and ±100 for the full control effect.

Structure (SMILES)	activity change, negative = inhibition
O=C(O)CN(CCN(CC(=O)O)CC(=O)O)CCN(CC(=O)O)CC(=O)O	-20% [at 42.4 µM] (inactive)
CC1C(=O)N(C)C(=O)c2nc[nH]c21 (stereo not given)	17% [at 42.4 µM] (inactive)
CC[C@@H](C)[C@H]1O[C@]2(CC[C@H]1C)C[C@@H]1C[C@@H](CC=C(C)[C@@H](O[C@H]3C[C@H](OC)[C@@H](O[C@H]4C[C@H](OC)[C@@H](O)[C@H](C)O4)[C@H](C)O3)[C@@H](C)C=CC=C3CO[C@@H]4[C@H](O)C(C)=C[C@@H](C(=O)O1)[C@]34O)O2	-12.8% [at 42.4 µM] (inactive)
N[C@H](CO)C(=O)O	-14.6% [at 42.4 µM] (inactive)
O=C(Nc1ccncc1)c1cc([N+](=O)[O-])ccc1Cl	24.3% [at 42.4 µM] (inactive)
NC1(C(=O)O)CCCCC1	-30.4% [at 42.4 µM] (inactive)
N[C@H](CCCP(=O)(O)O)C(=O)O	-29.5% [at 42.4 µM] (inactive)
CCOC(=O)C1=C[C@]2(CC)CCCN3CCc4c(n1c1ccccc41)[C@@H]32	18.6% [at 42.4 µM] (inactive)
CN(C)CC/C=C1\c2ccccc2COc2ccccc21	29% [at 42.4 µM] (inactive)
NCCSSCCN	0.853% [at 42.4 µM] (inactive)
CC(=O)c1ccc2c(c1)N(CCCN(C)C)c1ccccc1S2	-15.8% [at 42.4 µM] (inactive)
CCCN(CCC)CCc1cccc2c1CC(=O)N2	-18% [at 42.4 µM] (inactive)
CN1CCc2cc(Cl)c(O)cc2[C@@H](c2ccccc2)C1	-27.8% [at 42.4 µM] (inactive)
CCCCCCCCCCC/C=C\C(C)(C)/C=C\CCCC(=O)O	-19.6% [at 42.4 µM] (inactive)
CCCC1O[C@@H]2C[C@H]3[C@@H]4CCC5=CC(=O)C=C[C@]5(C)[C@H]4[C@@H](O)C[C@]3(C)[C@]2(C(=O)CO)O1 (stereo not given in full)	19.3% [at 42.4 µM] (inactive)
Cc1nc2c(OCc3ccccc3)cccn2c1CC#N	17.9% [at 42.4 µM] (inactive)
Oc1cc(O)c2c(c1)O[C@H](c1ccc(O)c(O)c1)[C@@H](O)C2	-17.3% [at 42.4 µM] (inactive)
N[C@@H](CCC(=O)N[C@H](CSN=O)C(=O)NCC(=O)O)C(=O)O	-5.57% [at 42.4 µM] (inactive)
NC(N)=NC(=O)Cc1c(Cl)cccc1Cl	3.34% [at 42.4 µM] (inactive)
Nc1nc(Cl)nc2c1ncn2[C@@H]1O[C@H](COP(=O)(O)OP(=O)(O)OP(=O)(O)O)[C@@H](O)[C@H]1O	-0.649% [at 42.4 µM] (inactive)

Structure (SMILES)	activity change, negative = inhibition
C=C(C)C1CC=C(C(=O)O)CC1 (stereo not given)	3.21% [at 42.4 µM] (inactive)
O=C(Nc1ccccc1)c1cc([N+](=O)[O-])ccc1Cl	26.1% [at 42.4 µM] (inactive)
CC(=O)NNC(=O)N1Cc2ccccc2Oc2ccc(Cl)cc21	13.4% [at 42.4 µM] (inactive)
N[C@H](C(=O)O)c1cc(O)cc(O)c1	35.2% [at 42.4 µM] (inactive)
CC(C)NCC(O)COc1ccc(COCCOC(C)C)cc1 (stereo not given)	20.5% [at 42.4 µM] (inactive)
CN=C(N)NCCC[C@H](N)C(=O)O	20% [at 42.4 µM] (inactive)
CCc1ccc2c(-c3cccc(Cl)c3)nc(=O)n(CC)c2n1	2.76% [at 42.4 µM] (inactive)
Nc1ccn([C@H]2CC[C@@H](CO)O2)c(=O)n1	4.97% [at 42.4 µM] (inactive)
COc1ccc2c(c1)c(CC(=O)O)c(C)n2Cc1ccc(Cl)cc1	17.7% [at 42.4 µM] (inactive)
Cn1ccnc1	-3.18% [at 42.4 µM] (inactive)
N=c1nc(N2CCCCC2)cc(N)n1O	5.61% [at 42.4 µM] (inactive)
NC(N)=NC(N)=Nc1ccccc1	32.5% [at 42.4 µM] (inactive)
Nc1ncnc2c1nc(Sc1ccc(Cl)cc1)n2[C@H]1OC2COP(=O)(O)O[C@@H]2C1O (stereo not given in full)	27.2% [at 42.4 µM] (inactive)
CC1OC1P(=O)(O)O (stereo not given)	13.9% [at 42.4 µM] (inactive)
Clc1cccc(Cl)c1NC1=NCCN1	0.996% [at 42.4 µM] (inactive)
COc1cc(C(O)CO)ccc1OS(=O)(=O)O (stereo not given)	10.9% [at 42.4 µM] (inactive)
O=C1NC(=O)c2c1c(-c1ccccc1)cc1[nH]c3ccc(O)cc3c21	-1.61% [at 42.4 µM] (inactive)
O=C(O)C1=CCNCC1	0.88% [at 42.4 µM] (inactive)
CC(N)(Cc1ccc(O)cc1)C(=O)O (stereo not given)	29.6% [at 42.4 µM] (inactive)
Cn1c(=O)c2c(nc(/C=C/c3cccc(Cl)c3)n2C)n(C)c1=O	-11.8% [at 42.4 µM] (inactive)

— PubChem BioAssay (NCATS)
